Consider 15 substances from article PMC11447256.

Test [1] deals with Eukaryotic translation initiation factor 3 subunit B (UniProt P55884). As to the kind of experiment: cross-linking mass spectrometry.
Test [2] concerns the target Histone H2A type 2-B (UniProt Q8IUE6). Put plainly: cross-linking mass spectrometry.
The target of test [3] is Large ribosomal subunit protein eL6 (UniProt Q02878). Put plainly: cross-linking mass spectrometry.
Test [4] addresses Large ribosomal subunit protein eL8 (UniProt P62424). Put plainly: cross-linking mass spectrometry.
The target of test [5] is Nucleolar protein 16 (UniProt Q9Y3C1). As to the kind of experiment: cross-linking mass spectrometry.
Test [6] deals with Large ribosomal subunit protein uL13 (UniProt P40429). As to the kind of experiment: cross-linking mass spectrometry.
For test [7], the target named is Large ribosomal subunit protein uL15 (UniProt P46776). As to the kind of experiment: cross-linking mass spectrometry.
Test [8] concerns the target Large ribosomal subunit protein eL31 (UniProt P62899). Put plainly: cross-link between two proteins; cross-linking mass spectrometry.
Test [9] has as its target Large ribosomal subunit protein eL20 (UniProt Q02543). The test is described as above.
For test [10], the target named is Small ribosomal subunit protein uS4 (UniProt P46781). Put plainly: cross-linking mass spectrometry.
The target in test [11] is Small ribosomal subunit protein uS9 (UniProt P62249). As to the kind of experiment: cross-linking mass spectrometry.
Test [12] deals with Large ribosomal subunit protein eL19 (UniProt P84098). As to the kind of experiment: cross-link between two proteins; cross-linking mass spectrometry.
Test [13] concerns the target Large ribosomal subunit protein eL36 (UniProt Q9Y3U8). The description is as above.
Test [14] addresses Large ribosomal subunit protein eL43 (UniProt P61513). Described as above.
For test [15], the target named is Small ribosomal subunit protein eS24 (UniProt P62847). Described as above.
Test [16] concerns the target Small ribosomal subunit protein uS5 (UniProt P15880). The test is described as above.
The target of test [17] is Small ribosomal subunit protein uS8 (UniProt P62244). The description is as above.

For the substance “Small ribosomal subunit protein uS4, P46781”, the “listed as a hit” value in test [1] was “yes”.
On to Histone H3.1, P68431, for which the “listed as a hit” value in test [2] is on record as “yes”.
As for “Large ribosomal subunit protein uL30, P18124”, the “listed as a hit” value in test [3] was “yes”.
With “Large ribosomal subunit protein eL13, P26373”, the “listed as a hit” value in test [4] and in test [5] was “yes” in each case.
Consider “Large ribosomal subunit protein uL16, P27635”, for which the “listed as a hit” value in test [6] and in test [7] was “yes” throughout.
As for “Large ribosomal subunit protein uL3, P39023”, the “listed as a hit” value in test [6] and in test [8] was “yes” each time.
As to “Large ribosomal subunit protein uL13, P40429”, the “listed as a hit” value in [7] and in [9] was “yes” throughout.
As for “Small ribosomal subunit protein uS3, P23396”, the “listed as a hit” value in test [10] and in [11] was “yes” in each case.
For the substance “Large ribosomal subunit protein eL43, P61513”, the “listed as a hit” value in test [12] was “yes”.
“Large ribosomal subunit protein eL30, P62888”: the “listed as a hit” value in test [12] is on record as “yes”.
As to “Large ribosomal subunit protein uL1, P62906”, the “listed as a hit” value in test [13] is recorded as “yes”.
Turning to “Large ribosomal subunit protein eL34, P49207”, the “listed as a hit” value in test [14] is listed as “yes”.
On to “Small ribosomal subunit protein uS17, P62280”, for which the “listed as a hit” value in [15] was “yes”.
As for “Small ribosomal subunit protein uS2, P08865”, in test [16], the “listed as a hit” value is “yes”.
“Small ribosomal subunit protein uS5, P15880”: the “listed as a hit” value in test [17] is “yes”.
